Molecules are shown by their SMILES. Screen size: about 390,000 compounds; about 2,600 (0.67%) were called active.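 Rule for the calls: active = mean inhibition of replicates at least 50% and at least half of replicates each reaching 50%; inconclusive = half or more replicates reach 50% but mean below 50%; inactive = the rest.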 Shown is part of a subset that was picked to be rich in actives.

We go through 72 compounds from PubChem BioAssay AID623870 (Broad Institute, 2012).

In this assay the target is Transforming acidic coiled-coil-containing protein 3 (Homo sapiens) (UniProt Q9Y6A5). Description: inhibitors of ARNT PAS-B binding to TACC3 – biochemical, AlphaScreen, single concentration, primary screen (AID 623870).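 Note: 0% = complete ARNT plus TACC3 wells and 100% = ARNT alone without TACC3.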 The conditions noted are these: AlphaScreen His-ARNT PAS-B/GST-TACC3 binding, luminescence; at 9.99 µM; hits give high values; TACC3 fragment carries E629A point mutation.
A word on the inhibition: it is the relative decrease from the control value, in per cent. On to `O=C(Nc1nncs1)c1cccc(S(=O)(=O)N2CCCCC2)c1`, for which the inhibition is -5.27% (inactive). Consider `CN1c2ccc(-c3cccc(C#N)c3)cc2[C@H]2[C@H](CCN2S(=O)(=O)c2cccc(F)c2)[C@@H]1CO`, for which the inhibition was -10.1% (inactive). The same measure for `COc1ccc(Cl)cc1NC(=O)c1cccc(N2C(=O)C3CC=CCC3C2=O)c1` (configuration not stated): 3.74% (inactive); for `C[C@@H]1CN([C@@H](C)CO)C(=O)c2cc(NS(=O)(=O)c3cccs3)ccc2O[C@H]1CN(C)CC1CCCCC1`: 54.3% (active); for `Cn1c(=NC(=O)c2ccco2)sc2cccc(F)c21`: -2.41% (inactive). Under `C[C@H]1CN([C@@H](C)CO)C(=O)c2cc(C3=CCCC3)cnc2O[C@@H]1CN(C)C(=O)c1ccccc1` stands -1.02% (inactive); under `CCNC(=O)[C@H]1[C@H](CO)[C@H]2Cn3c(ccc(-c4cccc(OC)c4)c3=O)[C@H]2N1Cc1nccs1`, -9.07% (inactive). Under `CCOc1cccc(/C=N/N2C(=O)CSC2=S)c1O` stands 59.8% (active).

For the compound `COc1ccc(-n2c(O)c(C=NCC(c3ccco3)N3CCCC3)c3ccccc3c2=O)cc1OC` (configuration not stated), the inhibition is 5.52% (inactive). Turning to `CCOc1cc(/C=N/n2cnnc2)c(Br)cc1O`, the inhibition was 7.91% (inactive). The same measure for `Cc1ccc(NC(=O)CSc2nnc(CNC(=O)c3ccccc3F)o2)cc1Cl`: 2.2% (inactive); for `COCC#Cc1cnc2c(c1)C(=O)N([C@@H](C)CO)C[C@@H](C)[C@H](CN(C)C(=O)c1cnccn1)O2`: 4.05% (inactive); for `CC(=O)/C(=N\Nc1ccc(Cl)cc1Cl)Sc1cccc2cccnc12`: 61.1% (active). `Cn1c(N)c(C(=O)COC(=O)c2ccc3ccccc3c2)c(=O)n(C)c1=O`: the inhibition is -4.71% (inactive). In the case of `CCNC(=O)C[C@H]1CC[C@@H]2[C@H](COc3ccc(NC(=O)Nc4cccc(Cl)c4)cc3C(=O)N2C)O1`, the inhibition was 4.93% (inactive). The same measure for `CO[C@H]1CN(C)C(=O)c2cc(NC(=O)C3CCOCC3)ccc2OC[C@@H](C)N(Cc2cccnc2)C[C@@H]1C`: -4.49% (inactive); for `COCCCNC(=O)Cn1cc(C(=O)C2CC2)c2ccccc21`: 1.82% (inactive); for `c1ccc(-c2noc(-c3cccs3)n2)nc1`: 48.9% (active). The same measure for `COC(=O)CC1=NN(c2nc(C)cc(C)n2)C(=O)C1`: 13.9% (active); for `C[C@@H]1CN([C@@H](C)CO)C(=O)c2cccc(NC(=O)c3ccncc3)c2O[C@H]1CN(C)S(=O)(=O)c1ccc(F)cc1`: -8.57% (inactive). Under `COc1cccc(NC(=O)Nc2ccc3c(c2)C(=O)N(C)C[C@@H](OC)[C@H](C)CN(CC2CC2)[C@H](C)CO3)c1` stands -0.496% (inactive); under `COc1ccc(S(=O)(=O)N(C)C[C@H]2Oc3ccc(NC(=O)CCC(F)(F)F)cc3CC(=O)N([C@H](C)CO)C[C@@H]2C)cc1`, 14.1% (inactive); under `COc1ccccc1NC1=NC(c2ccc(Cl)cc2)N=C(N)N1` (configuration not stated), -1.44% (inactive). With `COc1ccccc1S(=O)(=O)N1CC[C@H]2[C@@H](CO)N(C)c3ccc(C#Cc4ccccc4)cc3[C@H]21`, the inhibition was 9.34% (inactive). The same measure for `CC(C)CC#Cc1cnc2c(c1)C(=O)N([C@H](C)CO)C[C@H](C)[C@H](CN(C)C(=O)Nc1ccccc1F)O2`: -1.64% (inactive); for `COc1ccc(-c2ccc3c(c2)[C@H]2[C@H](CCN2S(=O)(=O)c2ccccc2F)[C@H](CO)N3)cc1`: -0.779% (inactive); for `Cc1noc(C)c1NC(=O)Nc1ccc2c(c1)C(=O)N([C@@H](C)CO)C[C@H](C)[C@@H](CN(C)Cc1ccncc1)OCCCC[C@@H](C)O2`: -0.402% (inactive).

As for `COc1cccc(-c2coc3cc4oc(=O)c(CC(=O)O)c(C)c4cc23)c1`, the inhibition is 17.2% (inactive). With `C[C@@H]1CN([C@H](C)CO)C(=O)Cc2cc(NC(=O)Nc3cccc4ccccc34)ccc2O[C@@H]1CN(C)Cc1ccc(C(=O)O)cc1`, the inhibition was -8.02% (active).

As for `C/C=C/c1cnc2c(c1)C(=O)N([C@H](C)CO)C[C@H](C)[C@@H](CN(C)S(=O)(=O)c1ccccc1F)O2`, the inhibition is -4.04% (inactive). `O=C(c1ccccc1)c1cccn1CC(=O)N1CCN(c2ccc(F)cc2)CC1`: the inhibition is 1.56% (inactive). Under `CC1=C(C(=O)OC2CCCCC2)C(c2cccnc2)n2ncnc2N1` (configuration not stated) stands -3.41% (inactive); under `C[C@H]1CN([C@@H](C)CO)S(=O)(=O)c2ccc(-c3ccncc3)cc2O[C@@H]1CN(C)C(=O)CC1CC1`, -7.68% (inactive).

With `C[C@@H]1CN([C@@H](C)CO)C(=O)c2cccc(N(C)C)c2O[C@@H]1CN(C)S(=O)(=O)c1ccccc1`, the inhibition was -5.11% (inactive). In the case of `Cc1c(NC(=O)C(=O)N/N=C/c2cccs2)c(=O)n(-c2ccccc2)n1C`, the inhibition is 4.89% (inactive).

Turning to `COC(=O)C1=C(C)NC2=C(C(=O)c3ccccc32)C1c1ccc(-c2ccc(C(=O)O)cc2)o1` (configuration not stated), the inhibition was 65.4% (active). `C[C@H]1CN([C@@H](C)CO)C(=O)c2cc(/C=C/c3ccccc3)cnc2O[C@H]1CN(C)Cc1cccc(C(=O)O)c1`: the inhibition was -2.95% (inactive).

In the case of `CC1=NN(c2ccc(Cl)c(C(=O)O)c2)C(=O)/C1=C/c1ccc(-c2ccccc2[N+](=O)[O-])o1`, the inhibition is 29.2% (active).

`O=C(C[C@@H]1CC[C@@H]2[C@H](COC[C@@H](O)CN2Cc2ccc(F)cc2)O1)NCc1ccncn1`: the inhibition was -1.34% (inactive).

For the compound `Cc1ccc(NC(=O)CSc2nn3c(=O)c(C)nnc3s2)cc1Cl`, the inhibition is 56.2% (active).

Take `C[C@H]1CN([C@@H](C)CO)C(=O)Cc2cc(NC(=O)Nc3cccc4ccccc34)ccc2O[C@@H]1CN(C)C`: the inhibition was -6.19% (inactive). In the case of `COCCNC(=O)C(OC(=O)c1cccs1)c1ccc(F)cc1` (configuration not stated), the inhibition was -9.93% (inactive). The same measure for `Cc1ccc(S(=O)(=O)N(C)C[C@@H]2Oc3c(NC(=O)c4nc5ccccc5s4)cccc3C(=O)N([C@H](C)CO)C[C@@H]2C)cc1`: 9.91% (inactive). The same measure for `CCC(=O)Nc1ccc2c(c1)OC[C@H](C)N(C(=O)c1ccncc1)C[C@H](C)[C@H](OC)CN(C)C2=O`: 6.95% (inactive). Under `COc1ccc(S(=O)(=O)N2CCCCN3[C@H](CO)[C@H](c4ccc(C5=CCCCC5)cc4)[C@@H]3C2)cc1` stands -0.894% (inactive).

Regarding `C[C@H](CO)N1C[C@H](C)[C@H](CN(C)C)Oc2ccc(NC(=O)Cc3ccccc3)cc2CC1=O`, the inhibition is -9.42% (inactive).

As to `CCCC#Cc1ccc2c(c1)O[C@@H](CN(C)C(=O)CC)[C@@H](C)CN([C@H](C)CO)S2(=O)=O`, the inhibition was 5.6% (inactive). The same measure for `C[C@@H]1CN([C@@H](C)CO)C(=O)c2cc(-c3cncnc3)cnc2O[C@@H]1CN(C)C(=O)c1ccccc1F`: -2.75% (inactive); for `O=C1c2cccc3cccc(c23)C(=O)N1CCCCCc1n[nH]c(=S)o1`: 28.3% (active). The same measure for `COc1ccc(NC(=O)N(C)C[C@H]2Oc3c(NC(=O)NC(C)C)cccc3C(=O)N([C@@H](C)CO)C[C@H]2C)cc1`: -14% (inactive). As to `Cc1noc(C)c1S(=O)(=O)N(C)C[C@@H]1OCCCC[C@H](C)Oc2ccc(NC(=O)Nc3ccc4c(c3)OCO4)cc2C(=O)N([C@H](C)CO)C[C@H]1C`, the inhibition was -0.948% (inactive). The same measure for `CCc1cccc(NC(=O)COC(=O)c2cc(=O)c3ccccc3o2)c1`: -1.51% (inactive). The same measure for `O=C(NCCCn1ccnc1)c1cc(-c2ccccc2)on1`: 1.74% (inactive); for `O=C(CCNC(=O)c1ccccc1)NN=Cc1ccc(Br)o1`: 0.9% (inactive); for `CC(NC(=O)c1ccco1)C(=O)Nc1nc(-c2ccccn2)cs1` (configuration not stated): 65.4% (active).

For the compound `C[C@@H]1CN([C@H](C)CO)C(=O)c2ccccc2-c2ccccc2CO[C@@H]1CN(C)S(=O)(=O)CC(F)(F)F`, the inhibition was -0.141% (inactive). Under `CCC(=O)Nc1ccc2c(c1)C(=O)N(C)[C@@H]1CC[C@@H](CC(=O)NCCN3CCCCC3)O[C@@H]1CO2` stands -4.58% (inactive); under `C[C@@H]1CN([C@@H](C)CO)C(=O)c2cc(NC(=O)Cc3ccccc3)ccc2O[C@@H](C)CCCCO[C@H]1CN(C)C(=O)Cc1ccccc1`, -2.35% (inactive); under `CN(c1ccc(C(=O)N2CCc3ccccc3C2)cc1)S(C)(=O)=O`, 54% (active). In the case of `CCCNC(=O)C[C@H]1C[C@@H]2c3cc(NC(=O)C4CCOCC4)ccc3O[C@@H]2[C@@H](CO)O1`, the inhibition is -13.8% (inactive). As to `CCC(=O)N1C[C@H](C)[C@H](OC)CN(C)C(=O)c2ccc(NS(C)(=O)=O)cc2OC[C@H]1C`, the inhibition is 0.229% (inactive). With `COc1ccc(Nc2ncc(C(=O)N3CCN(c4ccccc4OC)CC3)c3ccccc23)cc1`, the inhibition was 1.33% (inactive). Under `COc1ccc(S(=O)(=O)N(C)C[C@H]2OCCCC[C@H](C)Oc3ccc(NC(=O)CCC(F)(F)F)cc3C(=O)N([C@@H](C)CO)C[C@@H]2C)cc1` stands 1.97% (inactive); under `CN1CCN(C(=O)C[C@H]2CC[C@H]3[C@H](COc4ccc(NC(=O)C5CC5)cc4C(=O)N3C)O2)CC1`, -1.07% (inactive); under `COc1ccc(CNC(=O)C[C@H]2C[C@@H]3c4cc(NC(=O)NC5CCCC5)ccc4O[C@@H]3[C@H](CO)O2)cc1`, -2.96% (inactive). The same measure for `COc1cc(C2C(C#N)=C(N)Oc3n[nH]c(-c4ccccn4)c32)cc(OC)c1OC` (configuration not stated): 71.4% (active). The same measure for `CN1[C@@H]2c3ccc(C4=CCCCC4)c(=O)n3C[C@H]1[C@H](CO)[C@H]2C(=O)NCc1ccc(F)cc1`: 3.89% (inactive).

Take `CO[C@@H]1CN(C)C(=O)c2ccc(NC(=O)Nc3cc(Cl)cc(Cl)c3)cc2OC[C@H](C)NC[C@H]1C`: the inhibition was 17.2% (inactive). For the compound `CC1=NNC(=O)C1CCC(=O)N/N=C\c1cccc(Cl)c1` (configuration not stated), the inhibition was 4.23% (inactive). Take `CO[C@@H]1CN(C)C(=O)c2cc(NC(=O)C3CCC3)ccc2OC[C@H](C)N(Cc2ccccn2)C[C@H]1C`: the inhibition is 2.51% (inactive). The same measure for `Cc1ccccc1NC(=O)CSc1ccc2nnc(-c3ccccn3)n2n1`: 48% (active). Take `C/C(Cc1ccccc1)=N\NC(=O)CNC(=O)c1ccccc1Cl`: the inhibition is 4.6% (inactive).
